From PubChem BioAssay (NCATS) come the findings set out here.

Molecules are shown by their SMILES. Results filed as inconclusive are left out. A number with no mark means an inactive call. Calls of active or inactive are those of the source. Calls come from the whole dose curve; as a rule, active = well fitted curve in the direction sought with a large enough effect; inconclusive = small, poorly fitted or top-dose-only effect, or another doubt; inactive = no such curve, though single readings can be large; an effect the other way counts as inactive or inconclusive.

Experiment [1] deals with Rap guanine nucleotide exchange factor 3 (Homo sapiens) (UniProt O95398). Description: Confirmatory qHTS for antagonist of cAMP-regulated guanine nucleotide exchange factor 3 (EPAC1) (AID 1645880). Note: nearly all actives have a fitted effect of over 55% in size. Note: potency is the fitted concentration of half-maximal effect. The method in brief: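 Nucleotide exchange uses 100 nM EPAC1, 250 nM RAP1B-BODIPY-GDP and 50 uM GDP, with compounds in a concentration-titration series. After 5 min at room temperature, fluorescence (480 nm ex/540 nm em) is read every 5 min for 30 min. Data are normalized to control ATA and DMSO.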
(In general: qHTS replaces the single test concentration by a dilution series.)

The target is the same in experiment [2]. The experiment is described as follows: Confirmatory qHTS for agonist of cAMP-regulated guanine nucleotide exchange factor 3 (EPAC1) (AID 1645881).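 Note: EPAC1 catalysed release of BODIPY-GDP from Rap1B seen as fluorescence loss; 100% = effect of cAMP agonist control; nearly all actives have a fitted effect of over 75% in size.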
Experiment [3] deals with Rap guanine nucleotide exchange factor 4 (Homo sapiens) (UniProt Q8WZA2). Description: Confirmatory qHTS for agonist of cAMP-regulated guanine nucleotide exchange factor 4 (EPAC2) (AID 1645884).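 Note: nucleotide exchange releases bodipy-GDP from Rap1 and this lowers its fluorescence; % is set by controls: 0 for no effect and ±100 for the full control effect; nearly all actives have a fitted effect of over 65% in size.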
Experiment [4] has the same target. The experiment is described as follows: Confirmatory qHTS for antagonist of cAMP-regulated guanine nucleotide exchange factor 4 (EPAC2) (AID 1645885). For activity change, negative = inhibition: % is set by controls: 0 for no effect and ±100 for the full control effect. Note: nearly all actives have a fitted effect of over 25% in size. Note: potency is the fitted concentration of half-maximal effect.
Experiment [5] addresses Rap guanine nucleotide exchange factor 3 (Homo sapiens) (UniProt O95398). The experiment is described as follows: Counterscreen qHTS for antagonist of cAMP-regulated guanine nucleotide exchange factor 3 (EPAC1) (AID 1645888).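 Note: fluorescence loss as bound BODIPY-GDP is released from Rap1B; % of control where 0% means no effect.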 Put shortly: (§1)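 Rap1B-BODIPY-GDP 250 nM + GDP 50 uM; cpds 7-pt, final 9.74 nM–152 uM (activator mode) or from 7.32 nM upwards (inhibitor mode); RT; FI 480/540 nm at 5 and 30 min, then ± cAMP, reread.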
For orientation: Counterscreens check selectivity or assay interference.

Experiment [6] has the same target. Description: Counterscreen qHTS for agonist of cAMP-regulated guanine nucleotide exchange factor 3 (EPAC1) (AID 1645889). For activation: % of control where 0% means no effect. Note: nearly all actives have a fitted effect of over 40% in size. Note: potency is the fitted concentration of half-maximal effect. The method in brief: as §1

Sequence of Rap guanine nucleotide exchange factor 3 (Homo sapiens) (O95398 whole entry, looked up): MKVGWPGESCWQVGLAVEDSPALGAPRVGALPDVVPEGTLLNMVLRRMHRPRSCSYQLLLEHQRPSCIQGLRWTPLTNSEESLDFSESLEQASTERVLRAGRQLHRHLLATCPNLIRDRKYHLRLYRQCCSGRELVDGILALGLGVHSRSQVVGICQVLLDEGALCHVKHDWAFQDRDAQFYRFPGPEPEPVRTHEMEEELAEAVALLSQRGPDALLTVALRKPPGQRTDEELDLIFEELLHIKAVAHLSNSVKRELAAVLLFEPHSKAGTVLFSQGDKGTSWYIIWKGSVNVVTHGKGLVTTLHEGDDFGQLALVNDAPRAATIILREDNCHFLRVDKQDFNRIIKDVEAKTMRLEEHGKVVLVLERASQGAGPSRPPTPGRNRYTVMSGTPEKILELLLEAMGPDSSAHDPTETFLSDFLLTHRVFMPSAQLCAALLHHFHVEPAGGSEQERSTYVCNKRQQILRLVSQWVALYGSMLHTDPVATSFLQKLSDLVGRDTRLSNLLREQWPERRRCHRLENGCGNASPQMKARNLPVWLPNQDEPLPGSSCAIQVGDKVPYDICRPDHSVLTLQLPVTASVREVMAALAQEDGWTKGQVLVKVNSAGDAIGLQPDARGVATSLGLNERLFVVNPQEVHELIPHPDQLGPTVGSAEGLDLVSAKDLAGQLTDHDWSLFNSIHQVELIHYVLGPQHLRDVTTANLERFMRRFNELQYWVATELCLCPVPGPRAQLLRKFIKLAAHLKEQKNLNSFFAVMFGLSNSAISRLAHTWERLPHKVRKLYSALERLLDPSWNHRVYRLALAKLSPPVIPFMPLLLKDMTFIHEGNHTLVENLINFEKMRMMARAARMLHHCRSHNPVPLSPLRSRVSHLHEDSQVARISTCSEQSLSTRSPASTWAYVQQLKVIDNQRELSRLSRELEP
Sequence of Rap guanine nucleotide exchange factor 4 (Homo sapiens) (Q8WZA2 whole entry, looked up): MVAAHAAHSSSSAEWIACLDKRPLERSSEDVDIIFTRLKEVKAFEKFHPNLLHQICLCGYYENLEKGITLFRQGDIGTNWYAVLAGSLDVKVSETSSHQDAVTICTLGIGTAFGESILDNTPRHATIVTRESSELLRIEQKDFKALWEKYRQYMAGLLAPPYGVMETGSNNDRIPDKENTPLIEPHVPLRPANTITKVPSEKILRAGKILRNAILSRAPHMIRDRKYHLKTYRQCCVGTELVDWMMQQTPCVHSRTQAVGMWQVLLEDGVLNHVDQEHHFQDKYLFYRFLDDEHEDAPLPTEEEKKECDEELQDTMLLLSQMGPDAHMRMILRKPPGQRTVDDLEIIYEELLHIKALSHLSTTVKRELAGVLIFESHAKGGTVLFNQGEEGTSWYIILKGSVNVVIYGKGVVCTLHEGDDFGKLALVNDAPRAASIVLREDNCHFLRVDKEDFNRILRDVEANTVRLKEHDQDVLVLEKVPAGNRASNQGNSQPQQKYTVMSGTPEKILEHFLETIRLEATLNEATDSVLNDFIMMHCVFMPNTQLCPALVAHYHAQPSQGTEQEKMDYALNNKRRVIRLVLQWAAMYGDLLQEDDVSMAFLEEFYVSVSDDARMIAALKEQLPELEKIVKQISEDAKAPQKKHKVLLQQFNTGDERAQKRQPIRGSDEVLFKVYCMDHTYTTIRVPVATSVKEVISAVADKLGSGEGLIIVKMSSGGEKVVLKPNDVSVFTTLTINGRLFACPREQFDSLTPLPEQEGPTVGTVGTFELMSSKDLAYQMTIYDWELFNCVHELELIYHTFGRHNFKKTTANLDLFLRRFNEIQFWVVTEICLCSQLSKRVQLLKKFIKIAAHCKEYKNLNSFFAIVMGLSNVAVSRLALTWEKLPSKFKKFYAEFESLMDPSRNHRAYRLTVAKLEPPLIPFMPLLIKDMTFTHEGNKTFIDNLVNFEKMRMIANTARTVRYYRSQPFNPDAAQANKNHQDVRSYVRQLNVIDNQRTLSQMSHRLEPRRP

As for `Cc1ccc(S(=O)(=O)N2[C@@H](c3ccc(Cl)cc3)C(C(=O)O)=CC[C@H]2c2ccc(Cl)c(Cl)c2)cc1`, the Potency in experiment [1] was 75.7 µM (active); in experiment [4] it was 47.8 µM (active). Further, the Potency result in experiment [2], in experiment [3], in experiment [5] and in experiment [6] was “inactive” throughout.
Consider `CCOC(=O)C1CCCCN1Cc1cn(C)nc1-c1ccccc1F` (stereo unspecified), for which the Potency entry in experiment [1], in experiment [2], in experiment [3], in experiment [4], in experiment [5] and in experiment [6] was “inactive” each time.
For `O=C1O/C(=C/c2ccccc2)N=C1c1ccccc1`, the Potency result in experiment [1], in experiment [2], in experiment [3], in experiment [4], in experiment [5] and in experiment [6] was “inactive” in each case.
In the case of `COc1ccc(N2CCN(C(=O)c3sc4nc(-c5ccc(F)cc5)cn4c3C)CC2)cc1`, the Potency entry in experiment [1], in experiment [2], in experiment [3], in experiment [4], in experiment [5] and in experiment [6] was “inactive” each time.
`COCCN(C)Cc1nc(C(c2ccccc2)c2ccccc2)no1`: the Potency entry in experiment [1], in experiment [2], in experiment [3], in experiment [5] and in experiment [6] was “inactive” throughout. In experiment [4], the Potency was 47.8 µM (active).
Regarding `COC(=O)c1cc2sc(C)cc2n1Cc1cccc(OC)c1`, the Potency result in experiment [1], in experiment [2], in experiment [3], in experiment [4], in experiment [5] and in experiment [6] was “inactive” in each case.
For the compound `CN1CCN(S(=O)(=O)c2ccc(Nc3ccc(F)cc3)nc2)CC1`, the Potency entry in experiment [1], in experiment [2] and in experiment [4] was “inactive” throughout. The activation is 6.27% [at 17.1 µM, percent relative to cAMP agonist control] in experiment [3] and 16.5% [at 30.8 µM] in experiment [6]. Moreover, the activity change, negative = inhibition in experiment [5] was -5.53% [at 30.8 µM].
Consider `O=c1c2ccccc2nc(/C=C/c2cccnc2)n1CCc1ccccc1`, for which the Potency in experiment [1] is 23.9 µM (active). The Potency result in experiment [2], in experiment [3], in experiment [4], in experiment [5] and in experiment [6] was “inactive” in each case.
With `COc1ccc(C(=O)N2CCc3cc(OC)c(OC)cc3C2c2ccc(OC)c(OC)c2)cc1` (stereo unspecified), the Potency entry in experiment [1], in experiment [2] and in experiment [4] was “inactive” throughout. The activation was 5.17% [at 17.1 µM, percent relative to cAMP agonist control] in experiment [3] and 15.1% [at 30.8 µM] in experiment [6]. Further, the activity change, negative = inhibition in experiment [5] was -5.18% [at 30.8 µM].
Regarding `CCN(CC)c1nc(C#N)cc(-c2ccc(OC)cc2)n1`, the Potency entry in experiment [1], in experiment [2], in experiment [3], in experiment [4], in experiment [5] and in experiment [6] was “inactive” throughout.
For the compound `CCOC(=O)C1CCCN(C(=O)C(C)(C)Oc2ccc(Cl)cc2)C1` (stereo unspecified), the Potency entry in experiment [1], in experiment [2], in experiment [3], in experiment [4], in experiment [5] and in experiment [6] was “inactive” throughout.
On to `Cc1cc(=O)n(C2CCS(=O)(=O)C2)[nH]1` (stereo unspecified), for which the Potency result in experiment [1], in experiment [2], in experiment [3], in experiment [4] and in experiment [5] was “inactive” in each case. In experiment [6], the Potency is 4.47 µM (active).
In the case of `Cc1nn(CC(=O)N(C)C2CCS(=O)(=O)C2)c(C)c1[N+](=O)[O-]` (stereo unspecified), the Potency result in experiment [1], in experiment [2] and in experiment [4] was “inactive” throughout. Besides, the activation was 2.8% [at 17.1 µM, percent relative to cAMP agonist control] in experiment [3] and 30.9% [at 30.8 µM] in experiment [6]. In addition, the activity change, negative = inhibition in experiment [5] is -13.2% [at 30.8 µM].
As for `O=C(N/N=C/c1cc(Br)c(O)c(Br)c1)c1cc2c(ccc3ccccc32)o1`, the Potency in experiment [1] is 39.8 µM (active). The Potency result in experiment [2] and in experiment [4] was “inactive” in each case. Further, the activation in experiment [3] is -5.24% [at 17.1 µM, percent relative to cAMP agonist control]; in experiment [6], 1.28% [at 30.8 µM]. Further, the activity change, negative = inhibition in experiment [5] is -6.71% [at 30.8 µM].
As to `COc1cccc(CN2CC(O)=C(c3nc(-c4ccc(Cl)cc4)cs3)C2=N)c1`, the Potency entry in experiment [1], in experiment [2] and in experiment [4] was “inactive” each time. In addition, the activation was 0.958% [at 17.1 µM, percent relative to cAMP agonist control] in experiment [3] and 0.754% [at 30.8 µM] in experiment [6]. Further, the activity change, negative = inhibition in experiment [5] was -19.7% [at 30.8 µM].
`Cc1ccc(S(=O)(=O)NCCC(=O)N2CC(C)OC(C)C2)cc1` (stereo unspecified): the Potency entry in experiment [1], in experiment [2], in experiment [3], in experiment [4], in experiment [5] and in experiment [6] was “inactive” each time.
Take `COc1ccc(CCNC(=O)CSc2nc(N)c(C#N)c(-c3cccs3)c2C#N)cc1OC`: the Potency result in experiment [1], in experiment [2] and in experiment [4] was “inactive” throughout. Moreover, the activation in experiment [3] was 3.67% [at 17.1 µM, percent relative to cAMP agonist control]; in experiment [6] it was 20.5% [at 30.8 µM]. Further, in experiment [5], the activity change, negative = inhibition is -17% [at 30.8 µM].
As for `CC(=O)NC(CCS(C)(=O)=O)C(=O)Nc1cc(C)on1` (stereo unspecified), the Potency result in experiment [1], in experiment [2], in experiment [3], in experiment [4], in experiment [5] and in experiment [6] was “inactive” throughout.
For the compound `CCC(=O)N1CCc2cc(OC)c(OC)cc2C1COc1ccccc1OC` (stereo unspecified), the Potency entry in experiment [1], in experiment [2], in experiment [3], in experiment [4] and in experiment [5] was “inactive” in each case. The activation in experiment [6] was 4.46% [at 30.8 µM].
On to `CCOc1ccc(Oc2ccccc2NC(=O)CN2C(=O)NC3(CCCC3)C2=O)cc1`, for which the Potency entry in experiment [1], in experiment [2] and in experiment [4] was “inactive” throughout. Also, the activation in experiment [3] was -25.9% [at 17.1 µM, percent relative to cAMP agonist control]; in experiment [6], 10.7% [at 30.8 µM]. In experiment [5], the activity change, negative = inhibition is -5.88% [at 30.8 µM].
As to `O=C(Nc1nncs1)c1ccccc1NS(=O)(=O)c1cccs1`, the Potency result in experiment [1], in experiment [2], in experiment [3], in experiment [4], in experiment [5] and in experiment [6] was “inactive” each time.
